# Assay results published in PubChem BioAssay AID504558 (Broad Institute, 2011).
# About 2,400 (0.69%) of roughly 350,000 compounds were called active. Shown is part of a subset that was picked to be rich in actives. Values without a mark were called inactive. Rule as the data show it: active = inhibition above about 41%; inconclusive = no clear call, values can overlap the other calls; inactive = below that.
# Assay: blockers of LMP1-induced NF-kB reporter signal – cell-based, luminescence, single point, primary screen (AID 504558);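 also: 0% = neutral control wells and 100% = reference inhibitor control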
# Conditions: LMP1-induced NF-kappaB luciferase reporter cells, at 12.5 µM, active compounds read high
row,Compound,inhibition
1,CNC(=O)C[C@H]1C(=O)N(Cc2ccccc2)C[C@@H]1CSC,-2.82%
2,O=C(CCc1ccc(O)cc1)NN=Cc1cc(Br)ccc1O,6.93%
3,OC(COc1ccc2c(c1)CCC2)CN1CCN(c2cccc(Cl)c2)CC1 (stereo not given),-1.09%
4,CCC(C)NC(=O)CCCc1ccccc1 (stereo not given),-18%
5,CN(C)CCCN(C(=O)c1ccc(S(=O)(=O)N2CCCc3ccccc32)cc1)c1nc2ccc(F)cc2s1,-4.71%
6,O[C@H]1CN(Cc2cccs2)[C@@H](c2ccc(Cl)cc2)C[C@@H]1n1cc(C2CC2)nn1,-3.9%
7,CCN(CC)C(=O)C1=C(C)N(Cc2ccc(OC)cc2)C(=O)C(CC(=O)NCc2ccco2)C1 (stereo not given),-5.75%
8,NC(=O)C1(Nc2ccc(-c3ccccc3)cc2)CCCC1,0.238%
9,CCCCN(C(C)=O)c1ccc2c(c1)C1CC2CCN1Cc1ccccc1 (stereo not given),2.88%
10,COCOCCn1cc(CN2CCS(=O)(=O)N(Cc3ccc(-c4ccccc4)cc3)C(CC(C)C)C2=O)nn1 (stereo not given),1.98%
11,C[C@H]1Cn2cnc(C(=O)N[C@@H](Cc3c[nH]c4ccccc34)C(=O)OC(C)(C)C)c2C(=O)N1,-25.3%
12,C=C(C)C(=O)O[C@H]1C/C(C)=C\C(=O)/C=C(\C)[C@H](O)[C@@H]2OC(=O)C(=C)[C@@H]21,88.8% (active)
13,c1ccc(C(=NNc2nc3ccccc3s2)c2ccccn2)cc1,79.1% (active)
14,COc1cc(SC)ccc1C(=O)Nc1nc(C)cs1,77% (active)
15,OC(COc1ccccc1)CN1CCN(c2cccc(Cl)c2)CC1 (stereo not given),46.9% (active)
16,CCN(CC)c1ccc(NC(=O)c2ccc(Cl)nc2)cc1,2.91%
17,S=C(NN=Cc1ccccn1)Nc1ccccn1,76.3% (active)
18,Cc1cccc(NC(=O)COc2ccc(Br)cc2C)n1,-11.9%
19,CSc1nnc(NC(=O)c2nc(S(=O)(=O)Cc3ccc(C)cc3)ncc2Cl)s1,24.2%
20,Cc1noc(C)c1S(=O)(=O)N(C)C[C@H]1OCCCC[C@@H](C)Oc2ccc(NC(=O)CCCN(C)C)cc2C(=O)N([C@H](C)CO)C[C@@H]1C,-4.38%
21,Cn1ncc([N+](=O)[O-])c1C(=O)Nc1cc(Cl)ccc1Cl,1.05%
22,C=CCn1c(C)cc(C2=NNC(=NCC)SC2)c1C,86.2% (active)
23,COc1ccccc1OCCCC(=O)Nc1ccc2c(c1)OCCO2,-0.694%
24,CCOC(=O)c1c(C)[nH]c(C)c1C(=O)COC(=O)/C=C/c1cccc([N+](=O)[O-])c1,7.29%
25,CC1=C(C(=O)N2CCOCC2)CC(CC(=O)NCc2ccco2)C(=O)N1Cc1ccc(F)cc1 (stereo not given),3.55%
